Screening results from PubChem BioAssay.
The list is not random: actives were taken first. Their share in the collection is about 3.4%.
GPR151 activ – human GPR151 activation | Q8TDV0 | PathHunter beta-arrestin GPR151 cells, luminescence | activation, % at 11.2 µM | actives 1% (n = 650,000); in the data active means activation above about 4.9%;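 further: 0% = median of compound wells and 100% = cells with positive control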
FBW7 act – activators of human E3 ligase FBW7. normalized activity (activation), % at 26.1 µM. actives 0.13% (n = 650,000). AID 1259310. AlphaScreen FBW7–phospho-cyclin E peptide binding, activator screen. Q969H0; in the data active means normalized activity above about 1.9%;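 further: purified mutant Fbw7 with reduced substrate affinity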
TEAD-YAP block – TEAD-YAP interaction inhibition; HEK-TIYL cells, TEAD-Gal4/YAP UAS-luciferase luminescence; inhibition, % at 9.12 µM; AID 1259422; actives 1.4% (n = 640,000); in the data active means inhibition above about 32%;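 further: 0% = median of test compound wells and 100% = reference inhibitor wells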
MITF primary – human MITF inhibition, primary screen; O75030; AlphaScreen MITF homodimerization, bead proximity signal; inhibition, % at 2.6 µM; actives 0.91% (n = 650,000); in the data active means inhibition above about 50%;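 further: 0% = vehicle wells with protein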
Target sequence (O75030 whole entry, looked up): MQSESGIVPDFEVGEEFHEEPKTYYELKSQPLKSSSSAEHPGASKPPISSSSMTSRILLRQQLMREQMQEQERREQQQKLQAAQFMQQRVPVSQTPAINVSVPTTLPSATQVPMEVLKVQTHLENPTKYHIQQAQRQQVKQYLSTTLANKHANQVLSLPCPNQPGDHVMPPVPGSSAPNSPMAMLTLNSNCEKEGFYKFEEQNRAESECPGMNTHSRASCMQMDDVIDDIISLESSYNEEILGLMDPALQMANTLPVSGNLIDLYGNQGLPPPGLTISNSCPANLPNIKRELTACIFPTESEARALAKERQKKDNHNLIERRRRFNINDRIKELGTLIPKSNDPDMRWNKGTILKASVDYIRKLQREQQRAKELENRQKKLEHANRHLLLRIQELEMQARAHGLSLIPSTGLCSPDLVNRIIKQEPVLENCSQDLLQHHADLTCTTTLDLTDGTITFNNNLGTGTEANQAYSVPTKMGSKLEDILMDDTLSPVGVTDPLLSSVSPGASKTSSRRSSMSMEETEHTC
* hit, by the source's call.

SMILES | GPR151 activ | FBW7 act | TEAD-YAP block | MITF primary
O=C(CN1Cc2ccccc2C1)N1CCCC(c2ncncc2-c2ccncc2)C1 (configuration not stated) | 0 | 3.3* | 4 | 16
O=C(O)C(Cc1ccccc1)N1C(=O)C2CCCCC2C1=O (configuration not stated) | 0 | 2.6* | 6 | -4
CN1CCN(CCCNc2c([N+](=O)[O-])c(=O)oc3ccccc23)CC1 | -1 | 0 | 9 | 4
O=C(N/N=C/c1c[nH]c2ccccc12)/C(=C/c1ccccc1O)NC(=O)c1ccccc1 | -8 | 0 | 86* | 20
Cc1ccc(-c2cc(C(=O)Nc3ccccc3Cl)c3ccccc3n2)cc1 | 0 | 0 | 2 | 15
CCOC(=O)c1ccc(NC(=O)CN2C(=O)CSCC2=O)cc1 | 3 | 0 | 11 | -4
O=C(Nc1cnn(-c2ccc(C(=O)NC3CCc4ccccc43)cc2)c1)c1ccoc1 (configuration not stated) | -1 | 1 | 56* | 13
Cc1ccccc1NC(=O)CSc1nc2cc3c(cc2cc1C#N)OCO3 | 1 | 0 | 6 | -6
COc1ccccc1N1CCN(Cc2cccc(OC)c2OC)CC1 | 0 | 1 | 7 | 23
Nc1c(C(=O)NC2CC2)sc2nc(-c3ccc4c(c3)OCO4)ccc12 | -1 | 0 | 42* | 7
CN1C(=O)N(C)C2(c3ccccc3)N(N)C(N)=NC12c1ccccc1 (configuration not stated) | 0 | 1 | 0 | 7
CCn1c(O)c(C=NCC2CCCCC2)c(=O)n(CC)c1=S | 0 | 0 | 1 | 12
COc1ccccc1C(=O)NCCn1cc(SCC(=O)Nc2ccc(Br)cc2)c2ccccc21 | 0 | 2.0* | 5 | 8
O=[N+]([O-])c1ccc2ncnc(N3CCN(Cc4ccccc4)CC3)c2c1 | -1 | 1 | 9 | 16
CC(=O)Nc1cccc(Oc2ccc3c(c2)C(=O)N(c2cccc(OC(C)=O)c2)C3=O)c1 | -2 | 0 | 46* | -12
CC(C(=O)N(C1CCCCC1)C1CCCCC1)N1C(=O)c2ccccc2C1=O (configuration not stated) | -1 | 0 | 7 | 20
CCOc1cc(C2C(C#N)=C(N)Oc3cc4c(cc32)OCO4)cc(Br)c1OC (configuration not stated) | 1 | 0 | 57* | 5
O=C(O)c1cc2c3c(c1)C1C=CCC1C(c1ccc(Cl)cc1)N3CC1CC=CC21 (configuration not stated) | -1 | 0 | 4 | 88*
CN(C)c1cccc(Nc2nccn3c(-c4cccc(F)c4)cnc23)c1 | 1 | 0 | -40 | 11
Cc1ccc(CN2CC(C(=O)Nc3ncc(C)s3)CC2=O)cc1 (configuration not stated) | -1 | 0 | 44* | -7
CC(C)n1cnc2c(NCc3nc4ccccc4[nH]3)nc(N3CCC(N4CCOCC4)CC3)nc21 | 0 | 0 | 63* | 9
O=C(CCC(=O)Nc1ccc(Cl)cc1)Nc1ccc(Cl)cc1 | -1 | 0 | 1 | -9
COCc1cc(CN2CCN3C(=O)[C@H](Cc4ccc(O)cc4)NC(=O)[C@H]3C2)ccc1OC | 0 | 1 | 3 | 16
CC(=O)C1=NN(c2ccccc2)C(c2ccccc2OCc2ccc(Cl)cc2)N1c1ccc(Cl)cc1 (configuration not stated) | -2 | 0 | 1 | -26
CCCC(O)(CCN1CCOCC1)c1ccc(OC)cc1 (configuration not stated) | 1 | -1 | -20 | -1
SMILES | GPR151 activ | FBW7 act | TEAD-YAP block | MITF primary
O=C(Cc1cccs1)NCCCCCCNC(=O)Cc1cccs1 | 0 | 0 | -4 | 3
CCCCCC1CCC(c2ccc(OC)cc2)CC1 (configuration not stated) | 0 | 0 | 4 | -14
CCOC(=O)c1cc(-c2ccc(N(CC)CC)cc2)no1 | 0 | 5.3* | -58 | 11
O=C(N/C(=C\c1ccc(-c2cccc([N+](=O)[O-])c2)o1)C(=O)N1CCCC1)c1ccccc1 | -1 | 0 | 14 | 9
O=C1CC(c2ccc(O)cc2)c2cc3c(cc2N1)OCO3 (configuration not stated) | 0 | 0 | 11 | -3
CCOCCCNC(=O)/C(C#N)=C/c1ccc(Cl)c([N+](=O)[O-])c1 | -3 | 1 | 5 | 16
COc1cccc(CC2=NOC(C(=O)NCc3cnc4ccccc4c3)C2)c1 (configuration not stated) | 1 | 0 | 35* | 3
COc1ccccc1/C=N/Nc1nc(-c2ccccc2)cc(=O)[nH]1 | -1 | 0 | 50* | 1
C[C@H](Nc1ccc(C(F)(F)F)cc1[N+](=O)[O-])C(=O)Nc1nc2ccccc2[nH]1 | 0 | 0 | 32* | -4
CCN1C(=O)NC(=O)/C(=C\c2cc(C)n(-c3ccc(O)cc3)c2C)C1=O | 1 | -1 | -3 | 9
COC(=O)c1ccc(NC(=O)CC2C(=O)N(c3ccc(Cl)cc3)C(=S)N2CCc2ccc(OC)c(OC)c2)cc1 (configuration not stated) | 0 | 0 | 2 | -4
Oc1ccc(/C=N/Nc2nnc3c(n2)[nH]c2ccccc23)c(O)c1 | 0 | -1 | 56* | 19
